Hits are enriched below; roughly 2.4% of the tested compounds scored in any of these assays.
Pf Dd2 inh = P. falciparum Dd2 growth inhibition | SYBR Green, 72 h; hits give low values | activity change, % at 10 µM | 2.3% of 94,000 active | AID 1159554; in the data active = activity change below about -80%
C diff HTS = inhibitors of Clostridium difficile growth; Clostridium difficile clinical isolate growth, OD600, 24 h; hits give low values; growth activity, negative = inhibition, % at 16 µg/mL (by protocol); 0.25% of 86,000 active; AID 1259249;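 active = mean growth activity at or below -80% and every replicate also at or below -80%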;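 also: 0% = DMSO wells and -100% = levofloxacin 16 µg/mL wells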
Numbers without * were called inactive; . = not tested or not shown.

SMILES	Pf Dd2 inh	C diff HTS
CN(C)C(=O)[C@H]1[C@H](CO)[C@H]2Cn3c(ccc(C4=CCCCC4)c3=O)[C@@H]1N2Cc1ccccc1F	-28	-2
C/C=C/c1ccc(C2[C@@H]3CN(C(=O)Nc4ccc5c(c4)OCO5)C[C@H]2N3)cc1 (stereo partly drawn)	-37	-5
CN(C[C@@H]1N[C@H](CO)[C@H]1c1ccc(C2=CCCC2)cc1)C(=O)c1cccc(F)c1	-19	8
C/C=C/c1ccc2c(c1)O[C@H](CN(C)Cc1cccnc1)[C@H](C)CN([C@@H](C)CO)S2(=O)=O	2	-1
C[C@@H]1CN([C@H](C)CO)C(=O)c2cc(NC(=O)Cc3cn(C)c4ccccc34)ccc2O[C@H]1CN(C)S(=O)(=O)c1ccccc1	-29	6
COc1ccc(NC(=O)Nc2ccc3c(c2)C(=O)N([C@H](C)CO)C[C@@H](C)[C@@H](CN(C)CC2CCCCC2)OCCCC[C@@H](C)O3)cc1	-81*	-22
C[C@H]1CN([C@@H](C)CO)C(=O)c2cc(NS(=O)(=O)c3ccc(Cl)cc3)ccc2O[C@@H]1CN(C)S(=O)(=O)c1cn(C)cn1	-11	-4
CCC(=O)N1[C@H](CO)[C@@H](c2ccccc2-c2cccc(C)c2)[C@@H]1C#N	-86*	11
C/C=C/c1ccccc1[C@H]1[C@@H](CO)N(C(=O)NC2CCCC2)[C@H]1C#N	-5	-13
Cc1noc(C)c1S(=O)(=O)N(C)C[C@H]1OCCCC[C@H](C)Oc2ccc(NC(=O)Nc3ccccc3)cc2C(=O)N([C@H](C)CO)C[C@@H]1C	-4	5
Cc1noc(C)c1S(=O)(=O)N(C)C[C@@H]1OCCCC[C@H](C)Oc2ccc(NC(=O)Nc3ccccc3)cc2C(=O)N([C@H](C)CO)C[C@H]1C	-83*	9
O=C(Nc1cc(F)ccc1F)N1CC(=O)N2[C@H](C1)[C@@H](c1ccc(C#CC3CCCCC3)cc1)[C@@H]2CO	-29	-36
CCCNC(=O)N1CC2(CN(Cc3ccncc3)C2)c2c(n(C)c3cc(OC)ccc23)[C@H]1CO	-18	-7
COC(=O)[C@H]1[C@H](CO)[C@H]2Cn3c(ccc(-c4ccccc4OC)c3=O)[C@H]2N1C(=O)c1cnccn1	.	4
C[C@H](CO)N1C[C@H](C)[C@@H](CN(C)Cc2ccc(C(=O)Nc3ccccc3N)cc2)Oc2ccc(NC(=O)Cc3ccccc3)cc2C1=O	-79	-1
C[C@@H]1CCCCO[C@H](CN(C)C(=O)Nc2cccc3ccccc23)[C@@H](C)CN([C@@H](C)CO)C(=O)c2cc(NC(=O)C3CCCCC3)ccc2O1	-85*	1
C[C@@H]1CN([C@@H](C)CO)C(=O)Cc2cc(NS(=O)(=O)c3ccccc3)ccc2O[C@@H]1CN(C)Cc1ccc(C(=O)Nc2ccccc2N)cc1	-88*	4
CC(=O)N1CC[C@@H]2[C@@H](CO)Nc3ccc(C#Cc4ccccc4F)cc3[C@@H]21	-83*	-1
COc1ccc2c3c([nH]c2c1)[C@H](CO)N(C(=O)c1cccc(F)c1)CC31CN(C(=O)CC2CC2)C1	-78	-12
C[C@@H]1CCCCO[C@@H](CN(C)C(=O)Nc2ccc(C(F)(F)F)cc2)[C@@H](C)CN([C@H](C)CO)C(=O)c2cc(NS(=O)(=O)c3cccs3)ccc2O1	-51	1
C[C@@H]1CCCCO[C@H](CN(C)S(=O)(=O)c2ccc(Cl)cc2)[C@@H](C)CN([C@@H](C)CO)C(=O)c2cc(NC(=O)Nc3ccccc3)ccc2O1	-74	.
COc1ccc(NC(=O)Nc2ccc3c(c2)C(=O)N([C@H](C)CO)C[C@H](C)[C@H](CN(C)S(=O)(=O)c2ccc(Cl)cc2)O3)cc1	13	-4
C[C@@H]1CN([C@@H](C)CO)S(=O)(=O)c2ccc(-c3ccc(C(=O)N(C)C)cc3)cc2O[C@@H]1CN(C)C(=O)C1CC1	-13	.
C[C@@H]1CCCCO[C@@H](CN(C)S(=O)(=O)c2ccccc2)[C@H](C)CN([C@H](C)CO)C(=O)c2cc(NS(=O)(=O)c3ccc(Cl)cc3)ccc2O1	-60	-4
N#Cc1ccc(-c2ccc3c(c2)[C@@H]2[C@@H](CCN2C(=O)C2CCC2)[C@@H](CO)N3)cc1	-84*	-10
SMILES	Pf Dd2 inh	C diff HTS
C[C@H]1CCCCO[C@H](CN(C)CC2CC2)[C@@H](C)CN([C@@H](C)CO)C(=O)c2cc(NC(=O)Nc3ccc4c(c3)OCO4)ccc2O1	-90*	4
O=C(C1CCCC1)N1CC(=O)N2[C@@H](CO)[C@H](c3ccc(C#CCc4ccccc4)cc3)[C@@H]2C1	-93*	54
CN(C)c1ccc2c(c1)[C@@H]1C[C@@H](CC(=O)NCc3cc(F)ccc3F)O[C@H](CO)[C@@H]1O2	-36	.
C[C@@H]1CCCCO[C@H](CN(C)S(=O)(=O)c2ccc(F)cc2)[C@H](C)CN([C@@H](C)CO)C(=O)c2cc(NS(=O)(=O)c3cccs3)ccc2O1	-50	22
O=C(C[C@H]1CC[C@H]2[C@@H](COC[C@H](O)CN2S(=O)(=O)c2ccccc2)O1)NCCN1CCCCC1	.	-6
C[C@@H]1CCCCO[C@@H](CN(C)S(=O)(=O)c2ccc(F)cc2)[C@H](C)CN([C@@H](C)CO)C(=O)c2cc(NC(=O)Nc3ccc4c(c3)OCO4)ccc2O1	-19	9
C[C@@H]1CN([C@@H](C)CO)C(=O)c2cc(NC(=O)Cc3cn(C)c4ccccc34)ccc2O[C@H]1CN(C)S(=O)(=O)c1cccs1	-32	.
C[C@H](CO)N1C[C@H](C)[C@H](CN(C)Cc2ccc(-c3ccccc3)cc2)Oc2c(NC(=O)c3cnccn3)cccc2C1=O	-21	5
CCCN(C)C[C@H]1OCCCC[C@@H](C)Oc2ccc(NC(=O)c3ccncc3)cc2C(=O)N([C@H](C)CO)C[C@@H]1C	-19	0
C[C@@H]1CN([C@@H](C)CO)C(=O)c2cc(NC(=O)Nc3cccc4ccccc34)ccc2O[C@@H](C)CCCCO[C@@H]1CN(C)CC1CCCCC1	-88*	0
C[C@@H]1CN([C@@H](C)CO)C(=O)c2cccc(NC(=O)Nc3ccccc3)c2O[C@@H]1CN(C)C(=O)Nc1ccccc1	-91*	-6
CN1C(=O)c2cc(NC(=O)Nc3cccc(Cl)c3)ccc2OC[C@H]2O[C@H](CC(=O)NCCc3ccncc3)CC[C@@H]21	-24	0
COc1ccccc1C#Cc1ccc([C@H]2[C@@H](C#N)N(C(=O)C3CCCCC3)[C@H]2CO)cc1	-92*	-9
O=C(C1CCCCC1)N1CC(=O)N2[C@H](C1)[C@@H](c1ccc(C#CCc3ccccc3)cc1)[C@@H]2CO	-66	0
COc1ccc(NC(=O)Nc2cccc3c2O[C@H](CN(C)C(=O)Nc2cccc4ccccc24)[C@H](C)CN([C@@H](C)CO)C3=O)cc1	-88*	14
O=C(C[C@@H]1C=C[C@@H](NC(=O)C2CCC2)[C@H](CO)O1)NC1CCC1	-87*	-1
CCC(=O)Nc1ccc2c(c1)C(=O)N(C)C[C@@H](OC)[C@@H](C)CN(C(=O)c1ccccn1)[C@@H](C)CO2	32	.
Cc1ccc(S(=O)(=O)N(C)C[C@@H]2OCCCC[C@H](C)Oc3ccc(NC(=O)Nc4ccccc4)cc3C(=O)N([C@@H](C)CO)C[C@H]2C)cc1	-92*	7
